# Out of some 340,000 compounds screened, about 3,300 (0.97%) were called active. About 9% were inconclusive and are not listed. The call rests on the fitted dose curve; in most records, active means well fitted inhibition curve with a large enough effect; inconclusive means small, poorly fitted or top-dose-only effect, or effect the other way; inactive means flat fitted curve, though single readings scatter. This is one part of the list.
# Test: qHTS Assay for Modulators of miRNAs and/or Inhibitors of miR-21; further: nearly all actives have a fitted effect of over 55% in size
# Conditions: HeLa miR-21-FLuc reporter, luciferase luminescence, 48 h; actives lower the signal
# Procedure, shortened: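 HeLa miR-21-FLuc reporter line, endogenous miR-21; 2000 cells/well in DMEM/10% FBS; compound titration up to ~40uM final, 48 h, 37 degree Celsius; luciferase detection reagent, 15 min lysis, CCD luminescence.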
# Potency means the concentration at half of the fitted maximal effect.
row,Structure (SMILES),Potency
1,C/C(=N\Nc1ccc(Cl)c(C(=O)O)c1)c1cccc([N+](=O)[O-])c1,13.1 µM (active)
2,COc1ccc(-c2c(C)nn(-c3ccccc3)c2N)cc1,5.21 µM (active)
3,CCS(=O)(=O)N1Cc2ccccc2CC1C(=O)Nc1nc(C)cs1 (configuration not stated),10.4 µM (active)
4,CC(C)n1cc(/C=N/Nc2ccc(Cl)c(C(=O)O)c2)c2ccccc21,3.29 µM (active)
5,Fc1ccc(OCc2nnc(-c3ccccc3Br)o2)c(Cl)c1,13.1 µM (active)
6,Cc1cc(C)c(C#N)c(SCC(=O)Nc2nonc2N)n1,14.7 µM (active)
7,COc1ncnc2c1oc1ccccc12,8.26 µM (active)
8,Cc1cc(C(=O)Nc2nc3ccc(Cl)cc3s2)nn1C,0.927 µM (active)
9,N/C(=N\OC(=O)COc1ccc(Cl)cc1Cl)c1ccncc1,0.585 µM (active)
10,Cc1ccc(Nc2ncnc(-n3cccc3)n2)cc1Cl,2.33 µM (active)
11,Oc1c(/C=N/Nc2cccc3cccnc23)ccc2ccccc12,7.36 µM (active)
12,O=c1n(Cc2ccccc2Cl)nc2n1-c1ccccc1SC2,10.4 µM (active)
13,CCOc1ccc(N=C(/C(C(=O)C(=O)N2CCOCC2)=C(\O)c2ccccc2)c2ccccc2)cc1,3.69 µM (active)
14,O=C(N=C1c2ccccc2CN1c1cccc(Cl)c1)c1cccnc1,4.65 µM (active)
15,N/C(=N\OC(=O)CCC1CCCC1)c1ccccn1,3.29 µM (active)
16,CC(=O)c1sc(NC(=O)c2ccc(C)c(C)c2)nc1C,0.585 µM (active)
17,O=C(NCCCn1ccnc1)c1cc(-c2ccccc2)on1,16.5 µM (active)
18,O=C(NC(=S)Nc1ccccc1C(=O)O)c1ccc(-c2ccc(Br)cc2)o1,11.7 µM (active)
19,O=C(NC1CCCCC1)c1cc(-c2ccc(O)cc2)on1,2.93 µM (active)
20,Cn1c(-c2ccc3nc(N)sc3c2)nc2cc(N)ccc21,18.5 µM (active)
21,Cc1ccc(Cn2cnc3nc4c(cc3c2=O)CC(C)CC4)cc1 (configuration not stated),4.65 µM (active)
22,Clc1ccc(-c2cnc3ccccc3n2)cc1,4.14 µM (active)

row,Structure (SMILES),Potency
1,COc1ccc(C(C#N)N2N=C(c3ccccc3)CC2c2ccccc2)cc1OC (configuration not stated),10.4 µM (active)
2,C/C(=N\Nc1ccc(Cl)c(C(=O)O)c1)c1ccccn1,16.5 µM (active)
3,Cc1cc(C)c(C#N)c(SCc2nnc(-c3ccccc3[N+](=O)[O-])o2)n1,3.69 µM (active)
4,Cc1nn(C(=O)c2cccs2)c(N)c1-c1ccccc1,5.21 µM (active)
5,CC(=O)c1c(C)[nH]c(C(=O)Nc2ccc(Cl)cc2F)c1C,2.07 µM (active)
6,Clc1ccc2c(c1)C1OCCC1C(c1ccco1)N2 (configuration not stated),6.56 µM (active)
7,CCCc1cc(=O)n2[nH]c(-c3ccccc3)cc2n1,4.14 µM (active)
8,Fc1ccc(/C=C/c2nnc(-c3cccs3)o2)cc1,2.07 µM (active)
9,Cc1cc(Cl)c2oc(C(=O)N(C)C(C)c3ccccn3)c(C)c2c1 (configuration not stated),14.7 µM (active)
10,O=C(Nc1ccn(Cc2ccccc2)n1)c1n[nH]c([N+](=O)[O-])c1Cl,2.07 µM (active)
11,Cc1ccc(NC(=O)C2CCCN(c3ncccn3)C2)cc1C (configuration not stated),14.7 µM (active)
12,Fc1cccc(/C=N/Nc2ncnc3nc[nH]c23)c1,1.65 µM (active)
13,Cc1cccc(-c2noc(-c3cc(C(C)C)[nH]n3)n2)c1,0.464 µM (active)
14,COc1ccc(-n2ncc3c(N4CCCc5ccccc54)ncnc32)cc1,0.414 µM (active)
15,Cc1ccc2scc(N3CCCC(C)C3)c(=O)c2c1 (configuration not stated),6.56 µM (active)
16,COc1ccc(/C=C/C=C2\NC(=S)NC2=O)cc1,14.7 µM (active)
17,Cc1cccc(-n2ncc3c(NCCCn4ccnc4)ncnc32)c1,10.4 µM (active)
18,COC(=O)c1ccc(NN=Nc2ccc(C)cc2)cc1,2.07 µM (active)
19,Cc1cccc(OCc2nc3ccccc3n2C)c1,16.5 µM (active)
20,C(=N\N=C\c1cccs1)/c1cccs1,5.21 µM (active)
21,Cc1cccc(-n2nnc(-c3nc(-c4cccs4)no3)c2N)c1,0.329 µM (active)
22,CC(=O)c1ccc(NC(=O)c2ccc(C)c(Br)c2)cc1,0.826 µM (active)

row,Structure (SMILES),Potency
1,COCc1cc(C)nc2sc(C(=O)Nc3ccccc3O)c(N)c12,13.1 µM (active)
2,Cc1ccccc1-c1ncnn1-c1sc2c(c1C#N)CCCCC2,1.31 µM (active)
3,CC1CCC/C(=C\Nc2ccc(O)cc2)C1=O (configuration not stated),10.4 µM (active)
4,O=c1[nH]n(CC2COC3(CCCCC3)O2)c(=O)c2ccccc12 (configuration not stated),16.5 µM (active)
5,Cc1cccnc1Nc1nc(-c2ccc(O)cc2)cs1,3.29 µM (active)
6,CCn1c(O)c(/C=C2\C=Nc3ccccc32)sc1=O,1.17 µM (active)
7,Cc1ccc(-c2nc(C#N)c(NCc3ccco3)o2)cc1,4.14 µM (active)
8,O=C(c1cccc(C(F)(F)F)c1)C1CCCN(C(=O)CN2CCCC2=O)C1 (configuration not stated),3.29 µM (active)
9,CC(C)c1ccc(/C=N/Nc2ccc(C(=O)O)cc2)cc1,0.0465 µM (active)
10,CCc1ccc(OCC(=O)O/N=C(\N)c2ccncc2)c(Br)c1,4.65 µM (active)
11,NNC(=O)c1cccc(COc2ccc3c(c2)CCC3)c1,0.185 µM (active)
12,CCn1cnc2cc(NCc3ccc(Cl)cc3)ccc21,3.69 µM (active)
13,O=C(OCc1csc(-c2ccccc2)n1)c1ccccc1O,9.27 µM (active)
14,COc1cc(C)ccc1OCCOc1ccccc1Cl,14.7 µM (active)
15,N#Cc1c(NC(=O)C2CC2)sc2c1CCCCC2,8.26 µM (active)
16,O=C(NCc1csc(-c2cccs2)n1)C1CCCCC1,5.21 µM (active)
17,Clc1ccc(SCc2cn3ccccc3n2)cc1,4.65 µM (active)
18,O=C(CNC(=O)c1ccccc1F)c1ccc(Br)cc1,1.47 µM (active)
19,Cc1ccccc1-c1nnc(SCc2ccccc2)o1,5.21 µM (active)
20,COC(=O)c1sc(-c2ccc(C(C)(C)C)cc2)cc1NC(=O)COCC(=O)O,11.7 µM (active)
21,CC(=O)N1c2ccccc2Oc2cc3ccccc3cc21,9.27 µM (active)
22,N#C/C(=C\c1cccs1)C(=O)Nc1nccs1,7.36 µM (active)

row,Structure (SMILES),Potency
1,CCCCc1ccc(NC(=O)C2CCCO2)cc1 (configuration not stated),1.85 µM (active)
2,C/C(=N\Nc1cccc(C(=O)O)c1)c1ccc(Cl)s1,6.56 µM (active)
3,Cc1ccc(Nc2nc(N)c([N+](=O)[O-])c(NCCO)n2)cc1C,13.1 µM (active)
4,CC1CCCC(C)N1C(=O)c1cc(-c2cccs2)on1 (configuration not stated),16.5 µM (active)
5,O=C(N/N=C/C(Cl)=C\c1ccccc1)c1cccs1,1.85 µM (active)
6,Fc1ccccc1NC(=S)N/N=C/c1ccccc1Br,4.65 µM (active)
7,Cc1ccccc1Cn1nnc(-c2ccc3c(c2)OCO3)n1,16.5 µM (active)
8,c1ccc(N2CCN(c3cnc4ccccc4n3)CC2)cc1,1.04 µM (active)
9,COc1cc(NC(=O)c2cc(-c3cccc(OC)c3)n[nH]2)cc(OC)c1,3.29 µM (active)
10,Cc1ccc(-c2cc(C(=O)NC3CCCC3)no2)cc1,1.31 µM (active)
11,Cc1ccc(NC(=O)C(=O)c2ccc(C)cc2)cc1,2.93 µM (active)
12,Cc1nc(C#N)c(N/N=C/c2cccc(Cl)c2)o1,7.36 µM (active)
13,CCOc1ccc(-c2cc(NC(=O)Nc3ccccc3Cl)c(C(=O)OC)s2)cc1,5.85 µM (active)
14,Cc1ccc(/C=N/Nc2ccc(Cl)c(C(=O)O)c2)s1,0.165 µM (active)
15,COCCCNC(=O)c1ccc2nc(Cc3ccc(OC)cc3)oc2c1,9.27 µM (active)
16,O=C(OCCOc1ccccc1)c1n[nH]c2ccccc12,1.47 µM (active)
17,CCC(=O)Nc1ccc2c(c1)ncn2-c1ccc(C)cc1,5.21 µM (active)
18,Cc1cccc2c1-c1sc(C(=O)N3CCCCC3)cc1CO2,3.69 µM (active)
19,CCn1c(O)c(/C=C2\C=Nc3ccccc32)sc1=Nc1ccccc1,7.36 µM (active)
20,CCc1ccc(CNc2ccc3c(c2)ncn3CC)cc1,5.21 µM (active)
21,CCCCNC(=O)N(C)c1nc2ccccc2s1,8.26 µM (active)
22,Fc1ccccc1-n1ncc2c1ncn1nc(-c3ccccc3Cl)nc21,0.736 µM (active)

row,Structure (SMILES),Potency
1,CC(=O)c1ccc(N/C=C\C(=O)c2ccc(C)cc2)cc1,1.31 µM (active)
2,C/C(=N\Nc1nc(-c2ccccc2)cs1)c1cccs1,8.26 µM (active)
3,COc1ccccc1-c1ccc(NC2CCCC2)nn1,13.1 µM (active)
4,Clc1nc(-c2cccnc2)nc2scc(-c3ccccc3)c12,7.36 µM (active)
5,Cc1ccccc1NC(=O)c1ccc2ccccc2c1,5.21 µM (active)
6,Cn1c(CCN2CCCCCC2)nc2cc(NC(=O)Nc3ccccc3)ccc21,7.36 µM (active)
7,CN(C)c1ccc(-c2ccc3c(=O)c4ccccc4n(C)c3c2)cn1,4.65 µM (active)
8,CN(C)/C=C/C(=O)c1cnc(-c2ccccc2Cl)s1,18.5 µM (active)
9,Cc1ccc(NC(=O)COc2ccc(Br)cc2C)cc1,9.27 µM (active)
10,CCOC(=O)c1cn[nH]c1NC(=S)Nc1ccc(Cl)cc1,0.656 µM (active)
11,Fc1ccccc1Nc1nc2ccccc2o1,0.521 µM (active)
12,CCn1cnc2cc(NCc3ccc(C)cc3)ccc21,5.21 µM (active)
13,Cc1ccc2c(c1)COc1c3ccc(C(=O)N4CCCCC4)cc3nn1-2,3.69 µM (active)
14,Cc1ccccc1C(=O)OCc1cc(=O)n2nc(C(C)C)sc2n1,2.33 µM (active)
15,COCCCNC(=S)N/N=C/c1ccc(N(C)C)cc1Cl,5.85 µM (active)
16,Cc1ccc(-n2c(C)c(C)c3c(NCCO)ncnc32)cc1,13.1 µM (active)
17,O=S(=O)(Cc1cc(-c2ccccc2)no1)c1ccccc1,14.7 µM (active)
18,COc1ccc(-n2cnc3cc(NCc4ccco4)ccc32)cc1,14.7 µM (active)
19,Cc1nn(C)cc1/C=C/C(=O)c1ccc(O)cc1,13.1 µM (active)
